{"source": "the supplement of paper PMC9399229", "note": "Where a name gives a salt, the structure may show the parent alone. Over roughly 1,900 compounds, “relative cell viability (CellTiter-Glo), compound plus cabozantinib, relative to the cabozantinib arm (arm median 1.05; reference not stated)” has its median near 1.1; the lowest 2% begin near 0.15. Many of the other results were omitted from the sample, so the lowest values are more common in it than they were."}
{"system": "Hep3B", "test": "relative cell viability (CellTiter-Glo), compound plus cabozantinib, relative to the cabozantinib arm (arm median 1.05; reference not stated) (fraction); higher = more viable cells (less growth inhibition)", "conditions": "cabozantinib 2 µM; 4 days"}
{"smiles": "C[C@@H]1O[C@@H](O[C@H]2C[C@@H](O)[C@]3(CO)[C@H]4[C@H](O)C[C@]5(C)[C@@H](C6=CC(=O)OC6)CC[C@]5(O)[C@@H]4CC[C@]3(O)C2)[C@H](O)[C@H](O)[C@H]1O", "note": "[Ouabain]", "relative cell viability": 0.105}
{"smiles": "Cc1ccc(-n2nccn2)c(C(=O)N2CCN(c3nc4cc(Cl)ccc4o3)CC[C@H]2C)c1", "note": "[Suvorexant (MK-4305)]", "relative cell viability": 0.987}
{"smiles": "NCC(=O)O.[C-]#[O+].[C-]#[O+].[C-]#[O+].[Cl][Ru]", "relative cell viability": 0.978}
{"smiles": "[O-][n+]1ccccc1[S-].[O-][n+]1ccccc1[S-].[Zn+2]", "note": "[Zinc Pyrithione]", "relative cell viability": 0.0184}
{"smiles": "Cc1sc2c(c1C)C(c1ccc(Cl)cc1)=N[C@@H](CC(=O)Nc1ccc(O)cc1)c1nnc(C)n1-2", "relative cell viability": 0.454}
{"smiles": "CCC1(c2cccc(O)c2)CCCCN(C)C1", "note": "(stereo not given) [Meptazinol HCl]", "relative cell viability": 1.13}
{"smiles": "C[C@H]1CCC/C=C/[C@@H]2C[C@H](O)C[C@H]2[C@H](O)/C=C/C(=O)O1", "note": "[Brefeldin A]", "relative cell viability": 0.105}
{"smiles": "CC(C)=CCC[C@]1(C)C=Cc2c(O)c3c(c(CC=C(C)C)c2O1)O[C@]12C(=C[C@@H]4C[C@H]1C(C)(C)O[C@@]2(C/C=C(/C)C(=O)O)C4=O)C3=O", "note": "[Gambogic Acid]", "relative cell viability": 0.118}
{"smiles": "O=C(NCC1CCOCC1)c1cnc(Nc2ccc(Cl)cc2Cl)nc1C(F)(F)F", "relative cell viability": 1.02}
{"smiles": "CN1[C@@H]2CC[C@H]1C[C@@H](OC(=O)[C@H](CO)c1ccccc1)C2", "note": "[Hyoscyamine]", "relative cell viability": 1.1}
{"smiles": "CC(=O)O[C@H]1C[C@@H]2CC[C@@H]3[C@H](CC[C@@]4(C)[C@H]3C[C@H]([N+]3(C)CCCCC3)[C@@H]4OC(C)=O)[C@@]2(C)C[C@@H]1[N+]1(C)CCCCC1", "note": "[Pancuronium dibromide]", "relative cell viability": 1.06}
{"smiles": "c1ccc2c(c1)Nc1ccccc1S2", "note": "[Phenothiazine]", "relative cell viability": 1.17}
{"smiles": "Cc1cc2c(C(C)C)c(O)c(O)c(C=O)c2c(O)c1-c1c(C)cc2c(C(C)C)c(O)c(O)c(C=O)c2c1O", "note": "[Gossypol]", "relative cell viability": 1.15}
{"smiles": "CN(C)CCc1ccc(O)cc1", "note": "[Hordenine]", "relative cell viability": 1.11}
{"smiles": "CC(=O)Nc1ccc(Cc2ccc(NC(C)=O)cc2)cc1", "relative cell viability": 1.07}
{"smiles": "C#C[C@]1(O)C=C[C@H]2[C@@H]3CCC4=CC(=O)CC[C@@H]4[C@H]3CC[C@@]21CC", "note": "[Gestodene]", "relative cell viability": 0.965}
{"smiles": "CCC1=C[C@H]2CN3CCc4c([nH]c5ccccc45)[C@](C(=O)OC)(C2)[C@H]13", "note": "[Catharanthine]", "relative cell viability": 1.06}
{"smiles": "CN(C)Cc1c[nH]c2ccccc12", "note": "[Gramine]", "relative cell viability": 1.06}
{"smiles": "CC1(C)CC(O)CC(C)(C)N1[O]", "note": "[Tempol]", "relative cell viability": 1.03}
{"smiles": "CCc1c(C(=O)C(N)=O)c2c(OCC(=O)O)cccc2n1Cc1ccccc1", "relative cell viability": 1.05}
